In PubChem BioAssay (NCATS):
Results filed as inconclusive are left out. The list shows a part of the results. Entries that show only a call come without a potency. Calls of active or inactive are those of the source. Unless noted, calls come from the whole dose curve; as a rule, active = well fitted curve in the direction sought with a large enough effect; inconclusive = small, poorly fitted or top-dose-only effect, or another doubt; inactive = no such curve, though single readings can be large; an effect the other way counts as inactive or inconclusive.

Biological target: 3',5'-cyclic-AMP phosphodiesterase 4B (Homo sapiens) (UniProt Q07343)
Experiment: qHTS Assay for Inhibitors of PDE-IV (AID 607; active = well fitted activation curve with a large enough effect in the main read-out, with a control signal flat, not every such curve was filed as active)
Conditions: HEK293 ACTOne CNG channel cells, membrane potential fluorescence; series mostly up to 22.9 µM
Summary of the method: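 ACTOne HEK293 cells carry a modified cAMP-gated CNG channel and express endogenous PDE4; plated 1000 cells/well, compounds up to 22.9 uM final. Membrane-potential dye fluorescence (ex 535/em 590) was read; parental cells received 10 uM forskolin + 100 uM RO 20-1724.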

Chain of 3',5'-cyclic-AMP phosphodiesterase 4B (Homo sapiens) (Q07343 whole entry, looked up): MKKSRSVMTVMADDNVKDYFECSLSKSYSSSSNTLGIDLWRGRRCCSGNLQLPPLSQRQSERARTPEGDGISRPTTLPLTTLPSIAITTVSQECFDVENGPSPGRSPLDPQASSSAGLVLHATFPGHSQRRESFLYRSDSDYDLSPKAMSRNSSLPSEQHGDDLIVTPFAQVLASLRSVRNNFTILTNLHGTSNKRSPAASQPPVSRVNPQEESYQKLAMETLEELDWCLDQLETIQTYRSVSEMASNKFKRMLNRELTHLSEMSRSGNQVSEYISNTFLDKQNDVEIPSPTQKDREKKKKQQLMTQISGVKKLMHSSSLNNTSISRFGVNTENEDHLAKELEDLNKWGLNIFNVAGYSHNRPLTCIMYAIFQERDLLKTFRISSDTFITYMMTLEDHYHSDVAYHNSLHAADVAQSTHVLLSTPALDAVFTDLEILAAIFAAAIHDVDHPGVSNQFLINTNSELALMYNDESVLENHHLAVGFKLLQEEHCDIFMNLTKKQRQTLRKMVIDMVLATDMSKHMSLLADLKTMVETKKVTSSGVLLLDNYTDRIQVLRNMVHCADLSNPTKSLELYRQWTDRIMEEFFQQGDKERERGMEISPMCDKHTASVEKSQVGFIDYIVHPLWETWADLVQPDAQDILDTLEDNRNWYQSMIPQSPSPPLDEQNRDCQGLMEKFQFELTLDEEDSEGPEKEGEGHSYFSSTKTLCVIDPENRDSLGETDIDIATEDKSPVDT

Question: How did the outcome turn out when `O=C1C[C@@H]2OCC=C3CN4CC[C@]56c7ccccc7N1[C@H]5[C@@H]2[C@H]3C[C@@H]46` was run?
Answer: Its outcome is “inactive”.

Question: How did the outcome turn out when `CNC(=O)[C@@H]1C[C@H]1[C@@H](NP(=O)(c1ccccc1)c1ccccc1)c1ccccc1` was run?
Answer: The outcome was “inactive”.

Question: With `COC(=O)[C@@H]1C[C@H]1[C@@H](NP(=O)(c1ccccc1)c1ccccc1)c1ccccc1` as the compound, how does the outcome read?
Answer: Its outcome is “inactive”.

Question: Which outcome does the source give for `COC(=O)[C@@H]1C[C@@H]1[C@@H](NP(=O)(c1ccccc1)c1ccccc1)c1ccccc1` here?
Answer: The outcome was “inactive”.

Biological target: Vitamin D3 receptor (Homo sapiens) (UniProt P11473)
Experiment: qHTS for Inhibitors of the vitamin D receptor (VDR): Hit Validation in Primary Screen (AID 602199); note: potency is the fitted concentration of half-maximal effect
Conditions: VDR-coactivator inhibition assay, qHTS confirmation
Description: (§1) The vitamin D receptor (VDR) is a ligand-activated transcription factor and is partially responsible for the regulation of the endocrine system. This includes the transcriptional regulation of genes involved in the production of the parathyroid hormone (PTH) and the regulation of the blood calcium level. High levels of PHT can cause hypercalcemia in the case of primary and tertiary hyperparathyroidism. The VDR-mediated gene regulation, activated by its ligand 1,25-dihydroxyvitamin D3 (1,25-(OH)2D3), is governed by the recruitment of coactivators. Our hypothesis is that small molecules, with the ability to inhibit the interaction between VDR and certain coactivators, are able to selectively modulate VDR-mediated transcription. Our long term objective is the application these VDR-coactivator inhibitors to study the role of VDR-coactivator binding for specific VDR regulated genes. Ultimately, these molecules can be developed into new treatments for hypercalcemic hyperparathyroidism. No small molecule or non-peptide inhibitors are known for the VDR-coactivator interaction.
In a collaboration between the University of Wisconsin, Milwaukee and the NIH Chemical Genomics Center (NCGC) a HTS-compatible enzymatic assay was developed. The assay uses fluorescence polarization as its read-out to measure the inhibition between VDR and coregulator peptide SRC2-3 exerted by small molecules. This assay was used to screen the NIH Molecular Libraries Small Molecule Repository (MLSMR).
NIH Chemical Genomics Center [NCGC]
NIH Molecular Libraries Probe Centers Network [MLPCN]
Assay Submitter (PI): Alexander Arnold, University of Wilwaukee
Four microliter of either 800nM VDR, 5uM LG19078, and […]nM SRC2-3 Alexa 647 (all final concentrations) in columns 1, 2, and 5 to 48 or […]nM SRC2-3 Alexa 647 in columns 3 and 4 are dispensed into black medium-binding solid bottom Greiner plates. Both solutions are kept at 4 deg C and protected from light and dispensed using a Kalypsys dispenser. […] It is then read on the Envision for a fluorescent polarization read-out (Ex 620 nm/Em 688 nm)

Chain of Vitamin D3 receptor (Homo sapiens) (P11473 whole entry, looked up): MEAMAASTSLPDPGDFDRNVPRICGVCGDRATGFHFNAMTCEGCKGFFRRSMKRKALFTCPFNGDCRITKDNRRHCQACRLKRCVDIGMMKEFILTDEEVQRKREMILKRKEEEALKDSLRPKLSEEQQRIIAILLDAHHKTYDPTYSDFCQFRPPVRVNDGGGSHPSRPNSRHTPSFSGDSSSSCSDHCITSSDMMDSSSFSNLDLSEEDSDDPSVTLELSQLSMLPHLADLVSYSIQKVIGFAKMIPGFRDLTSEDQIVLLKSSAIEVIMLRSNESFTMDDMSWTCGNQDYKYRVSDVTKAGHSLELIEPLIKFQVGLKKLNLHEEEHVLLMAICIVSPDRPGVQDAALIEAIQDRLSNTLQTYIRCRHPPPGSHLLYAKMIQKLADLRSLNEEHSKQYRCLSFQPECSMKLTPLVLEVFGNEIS

Question: How did the Potency turn out when `O=C1NC(=O)N(c2ccccc2)C(=O)/C1=C/c1ccc([N+](=O)[O-])s1` was run?
Answer: Its Potency is 26.7 µM (active).

Question: `Cc1ccnc(-n2c(C)cc(/C=C3\C(=O)NC(=S)N(C)C3=O)c2C)c1` was tested. Which Potency did it give?
Answer: Its Potency is 29.9 µM (active).

Question: `O=C(O)CCn1cc(C=C2C(=O)NC(=S)NC2=O)c(-c2cccc(Br)c2)n1` was tested. Which Potency did it give?
Answer: The Potency was 6.7 µM (active).

Biological target: Vitamin D3 receptor (Homo sapiens) (UniProt P11473)
Experiment: qHTS for Inhibitors of the vitamin D receptor (VDR): Hit Validation using a Beta-Lactamase Assay (AID 602202)
Conditions: VDR beta-lactamase reporter cells, FRET ratio; series mostly up to 46.1 µM
Description: as §1
In a collaboration between the University of Wisconsin, Milwaukee and the NIH Chemical Genomics Center (NCGC) a HTS-compatible enzymatic assay was developed. The assay uses fluorescence polarization as its read-out to measure the inhibition between VDR and coregulator peptide SRC2-3 exerted by small molecules. This assay was used to screen the NIH Molecular Libraries Small Molecule Repository (MLSMR). The cell-based VDR transcription assay was carried out with commercially available stably transfected HEK293 cells. […] Successful activation is detected by a decrease in time-resolved fluorescence resonance energy transfer (TR-FRET) caused by enzymatic cleavage of fluorescent betalactam substrate added after 24h incubation. The cleaved substrate concentration was quantified by measuring the fluorescence emission at 447 nm. […]

Question: `O=C1NC(=O)N(c2ccccc2)C(=O)/C1=C/c1ccc([N+](=O)[O-])s1` was tested. Which outcome did it give?
Answer: Its outcome is “inactive”.

Question: How did the outcome turn out when `Cc1ccnc(-n2c(C)cc(/C=C3\C(=O)NC(=S)N(C)C3=O)c2C)c1` was run?
Answer: The outcome was “inactive”.

Question: Which outcome does the source give for `O=C(O)CCn1cc(C=C2C(=O)NC(=S)NC2=O)c(-c2cccc(Br)c2)n1` here?
Answer: The outcome was “inactive”.

Biological target: Luciferin 4-monooxygenase (Photinus pyralis) (UniProt P08659)
Experiment: Biochemical firefly luciferase enzyme assay for NPC (AID 624030);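 note: purified P. pyralis luciferase at 10 nM with luciferin and ATP substrate; nearly all actives have a fitted effect of over 70% in size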
Conditions: purified P. pyralis luciferase, luminescence, 5 min; series mostly up to 58.6 µM
Summary of the method: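 Direct inhibition of firefly luciferase enzyme (10 nM final, 50 mM Tris Acetate) assessed by luminescence within 5 minutes. Percent activity scaled between DMSO and PTC124 positive control, with concentration-effect curves classified by fit quality and response.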

Chain of Luciferin 4-monooxygenase (Photinus pyralis) (P08659 whole entry, looked up): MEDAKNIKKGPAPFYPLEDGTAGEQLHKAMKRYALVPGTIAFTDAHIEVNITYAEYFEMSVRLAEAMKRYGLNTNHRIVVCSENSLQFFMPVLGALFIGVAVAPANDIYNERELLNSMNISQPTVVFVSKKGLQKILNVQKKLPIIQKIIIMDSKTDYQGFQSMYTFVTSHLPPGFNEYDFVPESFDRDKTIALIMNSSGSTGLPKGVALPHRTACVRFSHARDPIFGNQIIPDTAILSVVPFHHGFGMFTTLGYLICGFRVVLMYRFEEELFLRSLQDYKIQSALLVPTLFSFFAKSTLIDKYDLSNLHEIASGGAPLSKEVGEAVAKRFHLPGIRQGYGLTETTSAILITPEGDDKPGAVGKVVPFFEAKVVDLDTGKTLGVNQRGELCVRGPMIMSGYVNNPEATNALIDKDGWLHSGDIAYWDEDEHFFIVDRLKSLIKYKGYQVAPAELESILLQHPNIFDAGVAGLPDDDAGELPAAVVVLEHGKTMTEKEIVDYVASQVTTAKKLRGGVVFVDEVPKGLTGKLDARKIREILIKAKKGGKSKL

Question: For `O=[N+]([O-])NC1=NCCN1Cc1ccc(Cl)nc1`, which Potency is on record?
Answer: The Potency was “inactive”.

Question: With `CC12CCC(=O)CC1CCC1C2CCC2(C)C1CCC2(C)O` (configuration not stated) as the compound, how does the Potency read?
Answer: Its Potency is “inactive”.

Question: With `CC1(O)CCC2C3CCC4=CC(=O)CCC4(C)C3(F)C(O)CC21C` (configuration not stated) as the compound, how does the Potency read?
Answer: Its Potency is “inactive”.

Question: `C[C@]12CCC3[C@@H](CCC4=CC(=O)CC[C@@]43C)C1CCC2OC(=O)CCc1ccccc1` (some centres not stated) was tested. Which Potency did it give?
Answer: The Potency was “inactive”.

Question: How did the Potency turn out when `Cc1ccc2c(c1)[C@]13CCCC[C@@H]1[C@@H](C2)N(C)CC3` was run?
Answer: The Potency was “inactive”.

Question: How did the Potency turn out when `CC(N)C(=O)c1ccccc1` (configuration not stated) was run?
Answer: The Potency was “inactive”.

Question: Which Potency does the source give for `CC(C)=CCN1CC[C@@]2(C)c3cc(O)ccc3C[C@@H]1C2C` (some centres not stated) here?
Answer: The Potency was “inactive”.

Question: With `CN[C@H]1C[C@@H](N)[C@H](O)[C@@H](O[C@@H]2O[C@H](CO)[C@H](O)[C@@H]3O[C@]4(O[C@@H]23)O[C@H]([C@@H](N)CO)[C@H](O)[C@@H](O)[C@H]4O)[C@@H]1O` as the compound, how does the Potency read?
Answer: Its Potency is “inactive”.

Question: How did the Potency turn out when `CCNC(C)Cc1ccc2c(c1)OCO2` (configuration not stated) was run?
Answer: The Potency was “inactive”.

Question: Which Potency does the source give for `C[C@]12CCC(=O)C=C1CC[C@H]1C2CC[C@@]2(C)[C@@H]1CC[C@]2(C)O` (some centres not stated) here?
Answer: The Potency was “inactive”.

Question: How did the Potency turn out when `Cc1c(N)nc([C@@H](CC(N)=O)NC[C@H](N)C(N)=O)nc1C(=O)N[C@H](C(=O)N[C@H](C)[C@H](O)[C@H](C)C(=O)N[C@@H](C(=O)NCCc1nc(-c2nc(C(=O)NCCC[S+](C)C)cs2)cs1)[C@H](C)O)[C@H](O[C@@H]1O[C@@H](CO)[C@@H](O)[C@H](O)[C@@H]1O[C@H]1O[C@H](CO)[C@H](O)[C@H](OC(N)=O)[C@@H]1O)c1cnc[nH]1` was run?
Answer: Its Potency is “inactive”.

Question: With `Oc1ccc2c3c1O[C@H]1[C@@H](O)C=CC4[C@@H](C2)NCC[C@@]341` (some centres not stated) as the compound, how does the Potency read?
Answer: The Potency was “inactive”.

Question: Which Potency does the source give for `C=C/C=C/CC1=C(C)[C@@H](OC(=O)[C@@H]2[C@@H](/C=C(\C)C(=O)OC)C2(C)C)CC1=O` (tested in a mixture with another compound) here?
Answer: Its Potency is “inactive”.

Question: How did the Potency turn out when `COc1ccc2c3c1OC1C(O)C=CC4[C@@H](C2)N(C)CC[C@]314` (some centres not stated) was run?
Answer: Its Potency is “inactive”.

Question: Which Potency does the source give for `CC(C)CC1C(=O)N2CCCC2C2(O)OC(NC(=O)C3CC4c5cccc6[nH]cc(c56)CC4N(C)C3)(C(C)C)C(=O)N12` (configuration not stated) here?
Answer: Its Potency is “inactive”.

Question: Which Potency does the source give for `C[C@]12CCC3C(CCC4=CC(=O)CC[C@@H]43)C1CCC2O` (some centres not stated) here?
Answer: The Potency was “inactive”.

Question: How did the Potency turn out when `C[N+]1(CCF)[C@@H]2CC[C@@H]1CC(OC(=O)C(O)(c1ccccc1)c1ccccc1)C2` (some centres not stated) was run?
Answer: The Potency was “inactive”.

Question: How did the Potency turn out when `CCC1CC2CC3c4[nH]c5ccc(OC)cc5c4CCN(C2)C13` (configuration not stated) was run?
Answer: The Potency was “inactive”.

Question: How did the Potency turn out when `CC1[C@H]2Cc3ccc(O)cc3[C@]1(C)CCN2CCc1ccccc1` (some centres not stated) was run?
Answer: Its Potency is “inactive”.

Question: How did the Potency turn out when `CCc1cc(OC)c(CC(C)N)cc1OC` (configuration not stated) was run?
Answer: The Potency was “inactive”.

Question: How did the Potency turn out when `O=C1[O][Sb-]23[O]C(=O)C([O]2)C2[O][Sb-]4([O]C(=O)C([O]4)C1[O]3)[O]C2=O` was run?
Answer: The Potency was “inactive”.

Question: Which Potency does the source give for `C[C@H]1[C@@H]2Cc3ccc(O)cc3[C@]1(C)CCN2CCc1ccccc1` here?
Answer: Its Potency is “inactive”.

Question: For `COc1cc(CC(C)N)c(OC)cc1C` (configuration not stated), which Potency is on record?
Answer: The Potency was “inactive”.

Question: For `C[C@H]1[C@@H]2Cc3ccc(O)cc3[C@]1(C)CCN2C`, which Potency is on record?
Answer: Its Potency is “inactive”.

Question: For `CCON=C(CC)C1=C(O)CC(c2c(C)cc(C)cc2C)CC1=O` (configuration not stated), which Potency is on record?
Answer: The Potency was “inactive”.

Question: `CC1[C@H]2Cc3ccc(O)cc3[C@]1(C)CCN2C` (some centres not stated) was tested. Which Potency did it give?
Answer: Its Potency is “inactive”.

Question: How did the Potency turn out when `C#C[C@]1(OC(=O)CCCCCC)CC[C@H]2C3CCC4=CC(=O)CC[C@@H]4[C@H]3CC[C@@]21C` (some centres not stated) was run?
Answer: The Potency was “inactive”.

Question: How did the Potency turn out when `Oc1ccc2c3c1OC1C(O)C=CC4[C@@H](C2)NCC[C@]314` (some centres not stated) was run?
Answer: The Potency was “inactive”.

Question: With `COc1ccc2c3c1OC1C(O)C=CC4[C@@H](C2)NCC[C@]314` (some centres not stated) as the compound, how does the Potency read?
Answer: Its Potency is “inactive”.

Question: Which Potency does the source give for `CC(=O)Oc1ccc2c3c1OC1C(OC(C)=O)C=CC4[C@@H](C2)N(C)CC[C@]314` (some centres not stated) here?
Answer: Its Potency is “inactive”.

Question: Which Potency does the source give for `COc1ccc2c3c1OC1[C@H](O)CCC4[C@@H](C2)N(C)CC[C@]314` (some centres not stated) here?
Answer: Its Potency is “inactive”.

Question: How did the Potency turn out when `CN[C@H](C)Cc1ccccc1` was run?
Answer: Its Potency is “inactive”.
